# Source: PubChem BioAssay AID652141 (The Scripps Research Institute Molecular Screening Center, 2013)
# Screen size: about 5,600 compounds; about 4,500 (80%) were called active. The set was probably picked from earlier hits. Not all results are given here. A number with no mark means an inactive call. Rule as the data show it: active = inhibition above about 10%; inactive = the rest.
# Assay: inhibition of coupled GDH and TPI enzymes – biochemical, fluorescence, high throughput, artefact control for M. tuberculosis FBA inhibitor project (AID 652141)
# Conditions: GDH-TPI coupled enzyme counterscreen, at 1 µM, hits give high values
row,SMILES,inhibition
1,CCN(CC)CCCNC(=O)c1cc2c(=O)[nH]c3ccc(C)cc3c2s1,98.2% (active)
2,Cn1nc(-c2ccc(Cl)cc2)c2cc(C(=O)NCc3ccco3)sc21,33.3% (active)
3,COc1ccc2c3c(c(=O)oc2c1OCC(=O)C(C)(C)C)CCCC3,51% (active)
4,CCOC(=O)COc1nc(C)cc(C(F)(F)F)c1C#N,36.8% (active)
5,COc1ccccc1NC(=O)COc1ccc(C(=O)OCC(=O)N(C(C)C)C(C)C)cc1OC,-2.75%
6,Cn1cccc1-c1nc2ccccc2n1C,9.72%
7,Cc1cc(C)c(-c2c(O)c3ccccc3n(C)c2=O)c(C)c1,61.1% (active)
8,COc1ccc(-c2ccc(C(=O)NCCN3CCOCC3)c3occc23)c(C)c1,56.7% (active)
9,Cc1coc2c1c(C)cc1oc(=O)c(CC(=O)NCC(=O)N[C@H](C(=O)O)C(C)C)c(C)c12,49.8% (active)
10,COc1ccc2[nH]c3ccc(OC)cc3c2c1,198% (active)
11,O=C(NCc1cccc(Cl)c1)C1=CC=CN2CCS(=O)(=O)N=C12,-4.53%
12,COc1ccc(-c2cn3ccc(C)cc3n2)cc1,-5%
13,CCCn1c(=O)c(-c2ccccc2)c(O)c2ccccc21,75.9% (active)
14,COc1ccc2sc(-c3ccc(N(C)C)cc3)c(-c3ccc4cc[nH]c4c3)c2c1,55.2% (active)
15,Cc1nc(NCCN)c(C#N)c2c1COC(C)(C)C2,76.9% (active)
16,C#Cc1cc(N2CCN(C(=O)c3ccoc3)CC2)n2nc(-c3cccc(Cl)c3)cc2n1,73.9% (active)
17,CCN(C(=O)Nc1cccc2ccccc12)c1ccccc1,118% (active)
18,CCCc1cc(=O)n2[nH]c(C)c(-c3ccc(Cl)cc3)c2n1,108% (active)
19,CN(CCc1ccccn1)S(=O)(=O)c1ccc2c3c(cccc13)C(=O)N2,103% (active)
20,O=C(NC1CCN(Cc2ccccc2)CC1)c1cc(Br)c(Br)[nH]1,"764% [above what the read-out allows, likely interference] (active)"

row,SMILES,inhibition
1,Oc1ccccc1C1=NN(c2ccccc2)C(c2ccccc2)C1 (centres undefined),84% (active)
2,O=C(O)c1cccnc1Sc1ncnc2sc3c(c12)CCC3,47.7% (active)
3,CCOC(=O)N1CCN(C(=O)c2cc3c(ccc4ccccc43)oc2=O)CC1,-8.26%
4,CCCN(C(=O)CSc1nnc(N)s1)c1c(N)n(Cc2ccccc2)c(=O)[nH]c1=O,48% (active)
5,CCC(C)N(C(=O)COC(=O)C1C(C(=O)OC)=C(C)NC(C)=C1C(=O)OC)C1CCS(=O)(=O)C1 (centres undefined),111% (active)
6,COCCNc1cc(-c2ccccc2)nc2cc(-c3cccc(F)c3)nn12,133% (active)
7,Brc1cnc2ccccc2c1N1CCCCC1,60.2% (active)
8,CN(C)c1ccc(/C=N/NC(=O)C(O)c2ccc(Br)cc2)cc1 (centres undefined),64% (active)
9,CCCCN(CCCC)CC(O)Cn1c2ccccc2c(=O)c2ccccc21 (centres undefined),87.8% (active)
10,Cc1cc(=O)oc2c1ccc1ccccc12,71.6% (active)
11,Cc1cc(C)c2c(NC(=O)C3CC3)nn(C)c2n1,72.7% (active)
12,CC(C)C1Nc2c(C(=O)O)cccc2C(Nc2ccccc2C(=O)O)C1(C)C (centres undefined),87.3% (active)
13,N#Cc1c(N)n(CCOC(=O)c2ccc(Cl)cc2)c2nc3ccccc3nc12,27.5% (active)
14,CC1(C)CC(=O)c2cc(OCC(=O)NCC3CCCO3)ccc2O1 (centres undefined),-4.8%
15,COc1ccc2nc(-c3ccccn3)ccc2c1,93.8% (active)
16,Cc1ccn2c(c1)nc(=O)c1cc(S(=O)(=O)N3CCC(C)CC3)ccc12,-0.78%
17,Cc1nn(-c2ccccc2)nc1C(=O)OCC(=O)N1CCCCC1C (centres undefined),-3.64%
18,C=CCn1cc(-c2cccc(C(F)(F)F)c2)cc(C#N)c1=O,-2.28%
19,COCc1cc(=O)oc2cc(NS(=O)(=O)c3ccc(C)cc3)ccc12,51.2% (active)
20,CN(C)CCCn1c(N)c(C#N)c2nc(C#N)c(C#N)nc21,76.3% (active)

row,SMILES,inhibition
1,COCc1cc(=O)n2[nH]c(C)c(-c3ccccc3)c2n1,39.7% (active)
2,O=C1NC(c2cccc(Cl)c2)Nc2ccccc21 (centres undefined),84.8% (active)
3,Cc1cc(=O)oc2c3c(cc(OCC(=O)NCC(O)c4ccccc4)c12)OC(C)(C)CC3 (centres undefined),46.9% (active)
4,c1ccc(Cc2c(-c3ccco3)nc3c4ccccc4ccn23)cc1,95.6% (active)
5,Cc1ccc(-c2nc3ccccc3c(=O)n2-c2ccc(Br)cn2)cc1,98.6% (active)
6,CC(C)Cn1c(N)c(C(=O)NCc2cccs2)c2nc3ccccc3nc21,29.6% (active)
7,COc1cc(OC)cc(C(=O)Nc2ccc(-c3nc4ccccc4o3)c(O)c2)c1,135% (active)
8,CN(C(=O)c1cc2c(=O)n3ccccc3nc2s1)C1CCCCC1,46.3% (active)
9,CCOC(=O)c1c(-c2ccccc2)oc2ccc(OCC(N)=O)cc12,126% (active)
10,COc1ccc(-c2oc3ncnc(NCCCO)c3c2-c2ccc(OC)cc2)cc1,39.6% (active)
11,COc1ccc(C2C3=C(CCCC3=O)N(CC(=O)O)C3=C2C(=O)CCC3)cc1,107% (active)
12,CC(C)CN1CCNC(=O)C1CC(=O)N(C)CC1CCOCC1 (centres undefined),106% (active)
13,CCOc1c2ccc(C(=O)NCc3ccc4c(c3)OCO4)cc2nn1C,68.1% (active)
14,COC(=O)c1noc(C)c1-c1ccnn1C(=O)c1ccc(Cl)cc1,38.9% (active)
15,Cn1c(-c2ccco2)nc2cc3ccccc3cc21,36.5% (active)
16,COc1ccc(-n2cc(CNC3CCOCC3)c(-c3cccc(F)c3)n2)cc1,15.8% (active)
17,CN(C(=O)c1ccccn1)c1nnc(-c2ccccn2)s1,"520% [above what the read-out allows, likely interference] (active)"
18,CCN(C(=O)COC(=O)c1ccc(COc2ccc3c(C)cc(=O)oc3c2)cc1)C1CCS(=O)(=O)C1 (centres undefined),-0.6%
19,CCc1ccc(-c2cc(C(=O)NCc3ccco3)c3ccccc3n2)s1,-5.16%
